# ± gives the standard deviation of the averaged measurements.
# Test system: HCI01 (cells of a triple-negative basal-like breast cancer xenograft)
# Test: cell viability (% of vehicle); higher = less cytotoxic
# Details: 10 µM; 72 h
# 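Also: PDX cells carrying CMV promoter-driven luciferase, viability read as total photon flux per second by IVIS imaging following D-luciferin, vehicle control 0.1% DMSO.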
row,SMILES,cell viability
1,O=C1NC(=O)[C@@H](c2c[nH]c3ccccc23)[C@H]1c1cn2c3c(cccc13)CCC2 [Tivantinib (ARQ 197)],161 ± 20
2,CCC1(O)CC2CN(CCc3c([nH]c4ccccc34)C(C(=O)OC)(c3cc4c(cc3OC)N(C)C3C(O)(C(=O)OC)C(OC(C)=O)C5(CC)C=CCN6CCC43C65)C2)C1 (centres undefined) [vinblastine],123 ± 3.3
3,Nc1ccn(C2CCC(CO)O2)c(=O)n1 (centres undefined) [Zalcitabine],90.1 ± 3.1
4,CCc1nc(N)nc(N)c1-c1ccc(Cl)cc1 [Pyrimethamine],111 ± 6.4
5,C=C[C@]1(C)C[C@@H](OC(=O)CSC2C[C@H]3CC[C@@H](C2)N3C)[C@]2(C)[C@H](C)CC[C@]3(CCC(=O)[C@H]32)[C@@H](C)[C@@H]1O (some centres undefined) [Retapamulin],73.5 ± 21
6,Nc1ccc(S(N)(=O)=O)cc1 [Sulfanilamide],106 ± 25
7,CN(C)CCC(c1ccc(Br)cc1)c1ccccn1.O=C(O)C=CC(=O)O (centres undefined) [Brompheniramine hydrogen maleate],119 ± 19
8,O=C1CCC(N2C(=O)c3ccccc3C2=O)C(=O)N1 (centres undefined) [Thalidomide],144 ± 7.8
9,Cc1cccc(-c2nn3c(c2-c2ccnc4ccc(C(N)=O)cc24)CCC3)n1,117 ± 2.1
10,O=C(CS(=O)Cc1ccco1)NCC=CCOc1cc(CN2CCCCC2)ccn1 (centres undefined) [Lafutidine],137 ± 32
11,c1ccc(-c2ccc(C(c3ccccc3)n3ccnc3)cc2)cc1 (centres undefined) [Bifonazole],93.4 ± 4.3
12,Nc1nccs1 [Aminothiazole],147 ± 24
13,NC(=O)N1c2ccccc2C=Cc2ccccc21 [Carbamazepine],107 ± 2.9
14,CN(CC=CC#CC(C)(C)C)Cc1cccc2ccccc12 [Terbinafine],105 ± 5.9
15,CCCN1CCCCC1C(=O)Nc1c(C)cccc1C.Cl.O (centres undefined) [Ropivacaine hydrochloride monohydrate],86.9 ± 16
16,NCCCCC(NC(CCc1ccccc1)C(=O)O)C(=O)N1CCCC1C(=O)O.O.O (centres undefined) [Lisinopril dihydrate],98.2 ± 20
17,Cn1c(=O)cc(N2CCCC(N)C2)n(Cc2cc(F)ccc2C#N)c1=O (centres undefined) [Trelagliptin],111 ± 7
18,Nc1ccn(C2CSC(CO)O2)c(=O)n1 (centres undefined) [Lamivudine],106 ± 17
19,Clc1ccc(C(Cn2ccnc2)OCc2csc3c(Cl)cccc23)c(Cl)c1.O=[N+]([O-])O (centres undefined) [Sertaconazole nitrate],113 ± 34
20,O=C(O)c1cc(-c2ccccc2)nc2ccccc12 [Cinchophen],157 ± 2.4

row,SMILES,cell viability
1,CN1CCCC(n2nc(Cc3ccc(Cl)cc3)c3ccccc3c2=O)CC1.Cl (centres undefined) [Azelastine HCl],142 ± 46
2,Cc1cc(=O)[nH]c(=S)[nH]1 [Methylthiouracil],97.2 ± 29
3,CC(COc1ccccc1)N(CCCl)Cc1ccccc1.Cl (centres undefined) [Phenoxybenzamine HCl],122 ± 3.3
4,Cc1cn(C2CC(O)C(CO)O2)c(=O)[nH]c1=O (centres undefined) [Telbivudine],125 ± 3.9
5,CCCCCCCCCCCCCCCCO [1-Hexadecanol],108 ± 3.9
6,COC(=O)C1=COC(O)C2C(CO)=CCC12 (centres undefined) [Genipin],168 ± 20
7,CCOC(=O)CC(=O)N1CCSC1COc1ccccc1OC (centres undefined) [Moguisteine],68.2 ± 37
8,CC(Cc1cc2c(c(C(N)=O)c1)N(CCCO)CC2)NCCOc1ccccc1OCC(F)(F)F (centres undefined) [Silodosin],103 ± 7.4
9,COc1ccc(CN(CCN(C)C)c2ccccn2)cc1.O=C(O)/C=C\C(=O)O [Mepyramine maleate],93.8 ± 18
10,O=C(O)CCNC(=O)c1ccc(/N=N/c2ccc(O)c(C(=O)O)c2)cc1 [Balsalazide],96.3 ± 18
11,COC(=O)CCc1ccc(OCC(O)CNC(C)C)cc1.Cl (centres undefined) [Esmolol HCl],133 ± 46
12,Cc1ncc([N+](=O)[O-])n1CCO [Metronidazole],91.9 ± 32
13,CCCCc1nc(Cl)c(CO)n1Cc1ccc(-c2ccccc2-c2nnn[n-]2)cc1.[K+] [Losartan Potassium (DuP 753)],126 ± 8.5
14,CC(C)(C)C(=O)C(Oc1ccc(Cl)cc1)n1ccnc1 (centres undefined) [Climbazole],152 ± 37
15,Nc1ccc(C(=O)NCC(=O)[O-])cc1.[Na+] [Sodium 4-amiropparaty Hyalrate],107.1 ± 0.65
16,Cl.Clc1ccc2nsnc2c1NC1=NCCN1 [Tizanidine HCl],115 ± 7.6
17,Cc1nnc(C(=O)NC(C)(C)c2nc(C(=O)NCc3ccc(F)cc3)c(O)c(=O)n2C)o1 [Raltegravir (MK-0518)],126 ± 2
18,Cc1c(F)cc(C(=O)NC2CC2)cc1-c1ccc(C(=O)NCC(C)(C)C)cn1 [Losmapimod],84 ± 16
19,CCCC(C(=O)OCCN(CC)CC)(c1ccccc1)c1ccccc1.Cl [SKF 525A (hydrochloride)],103 ± 33
